Nrf2 activator: qHTS of Nrf2 Activators | AREc32 ARE-luciferase reporter (MCF7-derived line), luminescence, 24 h | Potency, µM (highest dose often 46.1 µM), usual class: activators | hit rate 0.31% among 410,000; note: nearly all actives have a fitted effect of over 65% in size
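Luminescent ARE reporter assay in AREc32_Fluc cells: overnight plating at 37 deg C, 24 hr compound incubation, Steady-Glo added, 30 min RT before reading.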
IL2 activator: qHTS of IL-2 Activators; hit rate 0.065% among 360,000; activation, % (series mostly up to about 46 µM); IL-2 activation reporter assay, cell-based qHTS; stimulated with anti-CD3/CD4/CD28 beads; in transgenic mouse T cells; in the data active = activation above about 50%; inconclusive = mostly about 30% to 49%
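Using fluorescent plate cytometry, EGFP and DsRed are detected in transgenic mouse T cells stimulated 18 h at 37 degrees C with antibody-coated beads after 60 min compound pretreatment.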
A549 tox: Nrf2 qHTS screen for inhibitors: counterscreen for cytotoxicity; A549 ARE-Fluc cells, CellTiter-Fluor viability, 18-24 h; Potency, µM (top dose mostly 46 µM), most hits filed as inhibitors; hit rate 0.16% among 390,000; AID 504648, 2011
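Cytotoxicity counterscreen: CellTiter-Fluor fluorescence was measured in A549 ARE_Fluc cells after 18-24 h of compound exposure in a concentration series. The subsequent BugLite luminescent read reports ARE-luciferase activity.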
Nrf2 inh: Nrf2 qHTS screen for inhibitors; A549 ARE-Fluc reporter, luciferase luminescence, 18-24 h; Potency, µM (top dose mostly 46 µM), hits mostly inhibitors; hit rate 2.1% among 360,000; AID 504444, 2011; note: nearly all actives have a fitted effect of over 60% in size
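Quantitative HTS in A549 cells stably bearing an antioxidant response element-firefly luciferase construct. Inhibition of Nrf2-driven transcription was scored by luminescence after 18-24 h of compound exposure at 37 °C.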
Hits are given with their value; 0 = inactive; ? = inconclusive; - = no result given; [ ] = remark or other dose. Hits are enriched below; roughly 2.3% of the tested compounds scored in any of these assays. Unless noted, calls come from the whole dose curve; as a rule, active = well fitted curve in the direction sought with a large enough effect; inconclusive = small, poorly fitted or top-dose-only effect, or another doubt; inactive = no such curve, though single readings can be large; an effect the other way counts as inactive or inconclusive.

SMILES	Nrf2 activator	IL2 activator	A549 tox	Nrf2 inh
CC(C)c1nnc(NC(=O)CCS(=O)(=O)c2nc(-c3cccs3)cc(C(F)(F)F)n2)s1	0	0	?	23µM
CC1CCN(c2ccccc2NC(=O)c2ccc([N+](=O)[O-])o2)CC1	0	0	0	0
Cc1ccc(C(NC(=O)C(C)C)c2cc([N+](=O)[O-])c3cccnc3c2O)cc1 (stereo not given)	0	0	?	18µM
O=C(Nc1cccnc1)c1ccc(COc2ccccc2Br)cc1	0	0	0	13µM
Cc1ccc(/C(N)=N/OC(=O)c2cccc(F)c2)cc1	11.2µM	0	0	-
CC(=O)c1c(C)[nH]c(C(=O)OCC(=O)Nc2cc(S(=O)(=O)N3CCCC3)ccc2Cl)c1C	0	0	0	20.6µM
CCCn1ccc2c(OCC(=O)Nc3ccc(OC)c(OC)c3)cccc2c1=O	0	-	0	-
Cc1ccc(C(C)C)c(OCC(=O)Nc2ccc(S(=O)(=O)Nc3onc(C)c3C)cc2)c1	0	-	0	0
Nc1ncnc2c1nc(Cl)n2[C@@H]1O[C@H](CO)[C@@H](O)[C@@H]1O	-	-	0	20.6µM
COc1cc(/C=N\NC(=O)c2ccc(-c3ccccc3)cc2)cc(OC)c1OC(C)=O	0	0	0	13µM
CCCCOc1ccc(C(=O)NNC(=O)c2cnccn2)cc1OC	0	0	0	10µM
COc1ccc(CNCc2cc3c(C(C)(C)C)nn(-c4ccccc4)c3[nH]c2=O)cc1	0	0	0	18.4µM
S=c1[nH]nc(-c2cc(-c3ccccc3)n[nH]2)n1/N=C/C(Br)=C/c1ccccc1	?	0	?	23µM
CC(/C=N/NC(=O)c1cccs1)=C\c1ccco1	14µM	0	0	?
COc1ccc(C)c2sc(N(Cc3cccnc3)C(=O)CCc3ccccc3)nc12	0	-	0	-
O=C1NC(=S)N/C1=C/c1ccc2c(c1)OCO2	0	0	?	13µM
CCOC(=O)C1CCN(c2ncnc3c2cnn3-c2ccccc2)CC1	0	0	0	0
CC(C)CN(C(=O)COC(=O)c1ccc([N+](=O)[O-])s1)c1c(N)n(Cc2ccccc2)c(=O)[nH]c1=O	0	0	0	0
Cc1ccc(S(=O)(=O)Nc2cccc3ccc[n+](C)c23)cc1	-	-	0	0
O=C(NC1CC1)c1cc(-c2ccco2)nc2ccccc12	12.6µM	0	0	0
O=S(=O)(C/C(=C/CO)S(=O)(=O)c1ccccc1)c1ccccc1	?	0	16µM	?
Cc1ccc(NC(=O)c2cnc3cc(C)ccn3c2=O)c(C)c1	0	-	0	?
C(=N\Nc1ccc2nncn2n1)/c1ccco1	10µM	0	0	0
Cn1nnnc1Sc1ncnc2scc(-c3ccc(S(C)(=O)=O)cc3)c12	-	-	0	?
Cn1c(=O)c2c(-c3ccccc3)n3c4ccccc4nc(-c4ccccc4)c3c2n(C)c1=O	0	-	0	0
SMILES	Nrf2 activator	IL2 activator	A549 tox	Nrf2 inh
Cc1sc2ncn(CC(=O)N3CCN(c4ccc(F)cc4)CC3)c(=O)c2c1S(=O)(=O)N1CCC(C)CC1	0	-	0	0[9.27 µM]
CCSc1nnc(NC(=O)C2CCN(C(=O)c3ccco3)CC2)s1	-	-	0	?
CCOC(=O)c1cnc2ccc(C)cc2c1NCCc1ccc(OC)c(OC)c1	0	-	0	0
O=C(COCc1cc(-c2cccs2)on1)NCc1cccc(Cl)c1	0	-	0	0
COc1ccc(C)cc1Nc1n[n+](-c2ccccc2)c(-c2ccc(N(C)C)cc2)s1	0	0	0	?
COc1ccc2cc3c(N)nn(C(=O)Cc4c[nH]c5ccccc45)c3nc2c1	0	0	0	16.4µM
C[n+]1c2n(c3ccccc31)N=C(c1ccc(Br)cc1)CS2	?	0	0	?
COc1ccccc1/C=C/C(=O)c1cc(Br)ccc1OC(=O)c1ccco1	0	0	?	26µM
O=C(CSc1nnc(-c2ccccc2)n1Cc1ccco1)Nc1ccc(S(=O)(=O)N2CCCC2)cc1	0	0	0	16.4µM
c1ccc(CN2CCN(c3ncnc4c3[nH]c3ccccc34)CC2)cc1	0	0	0	15µM
CN(C)C(=O)c1ccc(NC(=O)c2cccc(S(=O)(=O)N3CCN(Cc4ccccc4)CC3)c2)cc1	0	0	0	18µM
COc1ccc(/C=C2\CCC/C(=C\c3ccc(OC)c(OC)c3OC)C2=O)c(OC)c1OC	0	0	?	8.2µM
